Results taken from PubChem BioAssay AID1159580 (chemical genetic matrix, 2015).
The campaign covered roughly 5,500 compounds. About 2,000 (36%) were called active. Roughly 18% stayed inconclusive and do not appear here. Rule as the data show it: active = normalized growth mostly below about 0.91 (no sharp cut-off); inconclusive = no clear call, values can overlap the other calls; inactive = mostly above about 0.92. The list shows a part of the results.

Test: chemical genetic growth profiling, strain panel (AID 1159580);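 also: tested at 20 µM; growth read once vehicle control cultures reached saturation at 30 °C; 1 = growth at the plate median or of vehicle wells; lower values mean less growth of the strain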
Conditions: growth OD

Measured: normalized growth

Clc1ccc(Cl)cc1
inactive: S. cerevisiae deletion strains, locus YAL013W, strain DEP1, active compounds read low 1.01 | S. cerevisiae deletion strains, locus YBR021W, strain FUR4, active compounds read low 1.01 | S. cerevisiae deletion strains, locus YBR229C, strain ROT2, active compounds read low 1.01 | S. cerevisiae deletion strains, locus YCL029C, strain bik1, active compounds read low 0.994 | S. cerevisiae deletion strains, locus YDL035C, strain GPR1, active compounds read low 1.02 | S. cerevisiae deletion strains, locus YDL074C, strain BRE1, active compounds read low 1.04 | S. cerevisiae deletion strains, locus YDL101C, strain DUN1, active compounds read low 1.02 | S. cerevisiae deletion strains, locus YDL134C, strain PPH21, active compounds read low 1 | S. cerevisiae deletion strains, locus YDL185W, strain tfp1, active compounds read low 0.968 | S. cerevisiae deletion strains, locus YDL192W, strain arf1, active compounds read low 0.983 | S. cerevisiae deletion strains, locus YDR101C, strain arx1, active compounds read low 0.986 | S. cerevisiae deletion strains, locus YDR150W, strain NUM1, active compounds read low 1 | S. cerevisiae deletion strains, locus YDR162C, strain NBP2, active compounds read low 1.01 | S. cerevisiae deletion strains, locus YDR318W, strain mcm21, active compounds read low 0.99 | S. cerevisiae deletion strains, locus YDR388W, active compounds read low 0.988 | S. cerevisiae deletion strains, locus YDR502C, strain sam2, active compounds read low 0.993 | S. cerevisiae deletion strains, locus YEL061C, strain CIN8, active compounds read low 1 | S. cerevisiae deletion strains, locus YER110C, active compounds read low 0.979 | S. cerevisiae deletion strains, locus YER155C, strain BEM2, active compounds read low 1.01 | S. cerevisiae deletion strains, locus YER167W, strain BCK2, active compounds read low 1.01 | S. cerevisiae deletion strains, locus YGL078C, strain dbp3, active compounds read low 0.974 | S. cerevisiae deletion strains, locus YGL086W, strain mad1, active compounds read low 1 | S. cerevisiae deletion strains, locus YGL248W, strain PDE1, active compounds read low 1.01 | S. cerevisiae deletion strains, locus YGR078C, strain PAC10, active compounds read low 1.02 | S. cerevisiae deletion strains, locus YGR135W, strain pre9, active compounds read low 0.99 | S. cerevisiae deletion strains, locus YGR229C, strain SMI1, active compounds read low 1.02 | S. cerevisiae deletion strains, locus YGR252W, strain gcn5, active compounds read low 0.964 | S. cerevisiae deletion strains, locus YHR030C, strain SLT2, active compounds read low 1.01 | S. cerevisiae deletion strains, locus YHR079C, strain IRE1 (second series), active compounds read low 0.989 | S. cerevisiae deletion strains, locus YHR094C, strain hxt1, active compounds read low 0.987 | S. cerevisiae deletion strains, locus YHR129C, strain ARP1, active compounds read low 1.01 | S. cerevisiae deletion strains, locus YHR200W, strain rpn10, active compounds read low 0.988 | S. cerevisiae deletion strains, locus YIL066C, strain RNR3, active compounds read low 1.02 | S. cerevisiae deletion strains, locus YIL073C, strain SPO22, active compounds read low 1.01 | S. cerevisiae deletion strains, locus YIL125W, strain kgd1, active compounds read low 0.972 | S. cerevisiae deletion strains, locus YIR030C, strain dcg1, active compounds read low 0.987 | S. cerevisiae deletion strains, locus YJL095W, strain BCK1, active compounds read low 1.02 | S. cerevisiae deletion strains, locus YJL134W, strain LCB3, active compounds read low 1.01 | S. cerevisiae deletion strains, locus YJL168C, strain set2, active compounds read low 0.983 | S. cerevisiae deletion strains, locus YJL187C, strain SWE1 (second series), active compounds read low 1.01 | S. cerevisiae deletion strains, locus YJR043C, strain POL32, active compounds read low 1 | S. cerevisiae deletion strains, locus YJR075W, strain HOC1, active compounds read low 1.01 | S. cerevisiae deletion strains, locus YKL009W, strain mrt4, active compounds read low 1 | S. cerevisiae deletion strains, locus YKL068W, active compounds read low 0.984 | S. cerevisiae deletion strains, locus YKL085W, strain MDH1 (second series), active compounds read low 0.982 | S. cerevisiae deletion strains, locus YKL085W, strain MDH1, active compounds read low 0.982 | S. cerevisiae deletion strains, locus YKL190W, strain CNB1, active compounds read low 1.02 | S. cerevisiae deletion strains, locus YKR001C, strain vps1, active compounds read low 0.989 | S. cerevisiae deletion strains, locus YLR039C, strain RIC1, active compounds read low 1.04 | S. cerevisiae deletion strains, locus YLR058C, strain SHM2, active compounds read low 1.01 | S. cerevisiae deletion strains, locus YLR102C, strain apc9, active compounds read low 0.993 | S. cerevisiae deletion strains, locus YLR262C, strain YPT6, active compounds read low 1.04 | S. cerevisiae deletion strains, locus YLR268W, strain sec22, active compounds read low 0.999 | S. cerevisiae deletion strains, locus YLR330W, strain CHS5, active compounds read low 1 | S. cerevisiae deletion strains, locus YLR342W, strain FKS1 (second series), active compounds read low 0.997 | S. cerevisiae deletion strains, locus YLR371W, strain rom2, active compounds read low 0.981 | S. cerevisiae deletion strains, locus YLR418C, strain cdc73, active compounds read low 0.974 | S. cerevisiae deletion strains, locus YML016C, strain PPZ1, active compounds read low 1.01 | S. cerevisiae deletion strains, locus YML032C, strain rad52, active compounds read low 0.986 | S. cerevisiae deletion strains, locus YML124C, strain tub3, active compounds read low 0.987 | S. cerevisiae deletion strains, locus YMR078C, strain ctf18, active compounds read low 0.99 | S. cerevisiae deletion strains, locus YMR223W, strain ubp8, active compounds read low 0.984 | S. cerevisiae deletion strains, locus YMR263W, strain SAP30, active compounds read low 1.01 | S. cerevisiae deletion strains, locus YMR307W, strain GAS1, active compounds read low 1.03 | S. cerevisiae deletion strains, locus YNL067W, strain RPL9B, active compounds read low 1.02 | S. cerevisiae deletion strains, locus YNL128W, strain TEP1, active compounds read low 1.02 | S. cerevisiae deletion strains, locus YNL153C, strain GIM3, active compounds read low 1.01 | S. cerevisiae deletion strains, locus YNL233W, strain BNI4, active compounds read low 1.02 | S. cerevisiae deletion strains, locus YNL250W, strain rad50, active compounds read low 0.963 | S. cerevisiae deletion strains, locus YNL271C, strain bni1, active compounds read low 0.98 | S. cerevisiae deletion strains, locus YNL298W, strain CLA4, active compounds read low 0.98 | S. cerevisiae deletion strains, locus YNL307C, strain MCK1, active compounds read low 0.991 | S. cerevisiae deletion strains, locus YNL322C, strain KRE1, active compounds read low 1.01 | S. cerevisiae deletion strains, locus YNR052C, strain pop2, active compounds read low 0.981 | S. cerevisiae deletion strains, locus YOL006C, strain TOP1, active compounds read low 1.05 | S. cerevisiae deletion strains, locus YOL012C, strain htz1 0.71 | S. cerevisiae deletion strains, locus YOL147C, strain pex11, active compounds read low 0.992 | S. cerevisiae deletion strains, locus YOR061W, strain CKA2, active compounds read low 1.01 | S. cerevisiae deletion strains, locus YOR069W, strain VPS5, active compounds read low 1.01 | S. cerevisiae deletion strains, locus YOR136W, strain idh2, active compounds read low 0.985 | S. cerevisiae deletion strains, locus YOR144C, strain elg1, active compounds read low 0.994 | S. cerevisiae deletion strains, locus YOR184W, strain ser1, active compounds read low 0.997 | S. cerevisiae deletion strains, locus YOR316C, strain cot1, active compounds read low 0.989 | S. cerevisiae deletion strains, locus YPL055C, strain LGE1, active compounds read low 1.02 | S. cerevisiae deletion strains, locus YPL241C, strain CIN2, active compounds read low 1.01 | S. cerevisiae deletion strains, locus YPR119W, strain clb2, active compounds read low 0.988 | S. cerevisiae deletion strains, locus YPR141C, strain kar3, active compounds read low 0.975 | S. cerevisiae deletion strains, locus YPR163C, strain tif3, active compounds read low 0.991 | S. cerevisiae deletion strains, locus YPR167C, strain met16, active compounds read low 0.985 | S. cerevisiae deletion strains, strain wtn01, active compounds read low 0.987 | S. cerevisiae strains, strain wild type, active compounds read low 1.01
